# Reference: article PMC7862700, “An all-to-all approach to the identification of sequence-specific readers for epigenetic DNA modifications on cytosine”
# What was measured:
# Experiment in all cases: DAPPL (digital affinity profiling via proximity ligation, sequencing); 10 mM Tris-HCl pH 7.5, 50 mM NaCl, 1 mM DTT, 4% glycerol, room temperature, 30 min; GST-TFs on glutathione beads, 16-mer random dsDNA library, 0.1% formaldehyde crosslink after washing; high values mean tight binding
# FLI1 = target: T1, FLI1 (Homo sapiens, UniProt Q01543 1-452); details: protein: recombinant; tags: N-terminal GST; dsDNA, one strand shown
# T1 sequence: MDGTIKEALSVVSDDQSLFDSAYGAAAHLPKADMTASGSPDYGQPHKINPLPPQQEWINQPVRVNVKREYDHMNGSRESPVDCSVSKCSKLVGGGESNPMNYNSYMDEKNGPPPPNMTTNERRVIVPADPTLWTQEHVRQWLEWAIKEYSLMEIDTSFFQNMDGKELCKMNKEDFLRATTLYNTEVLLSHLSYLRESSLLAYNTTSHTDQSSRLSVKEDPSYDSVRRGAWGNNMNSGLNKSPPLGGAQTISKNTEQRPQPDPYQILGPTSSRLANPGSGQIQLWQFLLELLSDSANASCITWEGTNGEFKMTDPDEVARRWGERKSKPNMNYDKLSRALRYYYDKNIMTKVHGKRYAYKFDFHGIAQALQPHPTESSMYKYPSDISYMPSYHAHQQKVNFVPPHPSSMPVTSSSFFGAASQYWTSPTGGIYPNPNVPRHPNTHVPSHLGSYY
# In short: (§1)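 Human transcription factors carrying a GST fusion were produced in yeast, bound to glutathione beads, tagged with DNA barcodes and pooled together with a tag-only sample. Each pool was held with 200 nmole of a random double-stranded 16-mer DNA library in Tris/NaCl/DTT/glycerol buffer for 30 min at room temperature, then washed, crosslinked in 0.1% formaldehyde, proximity-ligated with BsaI/T4 ligase (1 h, 37 °C), PCR-amplified and sequenced on an Illumina NextSeq500. Binding signal is the read frequency of each hexamer for a given factor divided by its frequency in the tag-only sample.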
# ELK1 = target: T2, ELK1 (Homo sapiens, UniProt P19419 1-428); details: protein: recombinant; tags: N-terminal GST; dsDNA, one strand shown
# T2 sequence: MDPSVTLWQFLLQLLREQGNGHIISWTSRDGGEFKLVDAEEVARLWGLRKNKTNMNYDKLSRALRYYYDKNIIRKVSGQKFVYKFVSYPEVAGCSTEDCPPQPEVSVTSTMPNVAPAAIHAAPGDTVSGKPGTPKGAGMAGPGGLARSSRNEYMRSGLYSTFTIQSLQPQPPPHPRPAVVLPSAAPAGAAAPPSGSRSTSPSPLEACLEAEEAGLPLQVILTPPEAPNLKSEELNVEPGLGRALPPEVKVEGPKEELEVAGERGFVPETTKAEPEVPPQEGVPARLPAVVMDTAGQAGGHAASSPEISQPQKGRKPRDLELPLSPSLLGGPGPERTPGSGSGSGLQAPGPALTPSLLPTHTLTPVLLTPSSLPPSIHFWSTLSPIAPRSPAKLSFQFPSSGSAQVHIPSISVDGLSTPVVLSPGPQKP
# In short: as §1
# GABPA = target: T3, GABPA (Homo sapiens, UniProt Q06546 1-454); details: protein: recombinant; tags: N-terminal GST; dsDNA, one strand shown
# T3 sequence: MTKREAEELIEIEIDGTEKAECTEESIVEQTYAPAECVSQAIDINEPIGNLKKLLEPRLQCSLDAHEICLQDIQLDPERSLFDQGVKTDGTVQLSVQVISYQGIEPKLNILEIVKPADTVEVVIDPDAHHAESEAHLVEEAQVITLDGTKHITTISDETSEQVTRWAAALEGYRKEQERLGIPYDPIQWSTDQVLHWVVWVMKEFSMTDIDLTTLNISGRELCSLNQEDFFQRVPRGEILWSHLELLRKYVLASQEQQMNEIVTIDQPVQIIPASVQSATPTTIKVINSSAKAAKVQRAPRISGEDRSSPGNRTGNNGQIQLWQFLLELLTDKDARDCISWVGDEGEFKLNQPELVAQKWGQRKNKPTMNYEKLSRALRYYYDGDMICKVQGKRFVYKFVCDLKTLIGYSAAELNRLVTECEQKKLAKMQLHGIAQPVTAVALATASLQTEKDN
# In short: as §1
# ERG = target: T4, ERG (Homo sapiens, UniProt P11308 1-479); details: protein: recombinant; tags: N-terminal GST; dsDNA, one strand shown
# T4 sequence: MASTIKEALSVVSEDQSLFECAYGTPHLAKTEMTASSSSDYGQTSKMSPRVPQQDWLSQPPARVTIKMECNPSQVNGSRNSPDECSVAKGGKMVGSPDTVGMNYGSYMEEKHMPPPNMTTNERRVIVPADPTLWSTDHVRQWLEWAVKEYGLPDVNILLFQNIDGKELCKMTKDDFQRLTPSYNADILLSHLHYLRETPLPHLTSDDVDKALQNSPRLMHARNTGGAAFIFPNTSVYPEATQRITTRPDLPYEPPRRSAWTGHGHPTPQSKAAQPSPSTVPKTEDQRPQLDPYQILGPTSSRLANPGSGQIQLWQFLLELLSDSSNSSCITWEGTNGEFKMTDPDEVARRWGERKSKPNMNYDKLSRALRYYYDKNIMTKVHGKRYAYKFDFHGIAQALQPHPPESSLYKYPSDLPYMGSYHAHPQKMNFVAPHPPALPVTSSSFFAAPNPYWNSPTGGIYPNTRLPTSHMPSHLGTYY
# In short: as §1
# ELF1 = ELF1 (Homo sapiens, UniProt P32519 1-619); details: protein: recombinant; tags: N-terminal GST; dsDNA, one strand shown
# Chain of ELF1 (P32519 whole entry): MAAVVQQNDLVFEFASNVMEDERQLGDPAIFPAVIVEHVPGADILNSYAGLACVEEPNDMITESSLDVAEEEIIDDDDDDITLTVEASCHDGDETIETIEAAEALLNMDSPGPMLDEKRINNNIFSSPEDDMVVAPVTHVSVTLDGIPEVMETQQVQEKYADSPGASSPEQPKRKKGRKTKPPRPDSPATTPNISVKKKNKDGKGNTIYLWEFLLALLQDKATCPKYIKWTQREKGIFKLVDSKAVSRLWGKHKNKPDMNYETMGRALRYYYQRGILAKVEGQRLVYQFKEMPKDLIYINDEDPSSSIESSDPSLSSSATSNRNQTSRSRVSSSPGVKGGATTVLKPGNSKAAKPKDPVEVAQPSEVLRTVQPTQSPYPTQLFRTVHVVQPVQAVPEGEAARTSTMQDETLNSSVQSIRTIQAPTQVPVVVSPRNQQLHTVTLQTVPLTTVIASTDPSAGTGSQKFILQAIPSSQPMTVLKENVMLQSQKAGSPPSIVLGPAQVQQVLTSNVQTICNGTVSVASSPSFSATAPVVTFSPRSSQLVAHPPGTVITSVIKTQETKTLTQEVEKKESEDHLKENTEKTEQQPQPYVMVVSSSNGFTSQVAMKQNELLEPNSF
# In short: as §1
# EHF = target: T5, EHF (Homo sapiens, UniProt Q9NZC4 1-300); details: protein: recombinant; tags: N-terminal GST; dsDNA, one strand shown
# T5 sequence: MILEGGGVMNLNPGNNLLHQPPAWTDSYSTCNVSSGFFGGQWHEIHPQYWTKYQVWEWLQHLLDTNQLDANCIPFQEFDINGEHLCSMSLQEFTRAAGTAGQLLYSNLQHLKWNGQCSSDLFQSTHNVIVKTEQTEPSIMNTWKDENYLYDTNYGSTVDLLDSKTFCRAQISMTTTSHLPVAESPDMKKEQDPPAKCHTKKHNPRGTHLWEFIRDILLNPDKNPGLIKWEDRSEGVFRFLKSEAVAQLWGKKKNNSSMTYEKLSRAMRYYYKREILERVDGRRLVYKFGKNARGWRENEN
# In short: as §1
# SPI1 = SPI1 (Homo sapiens, UniProt P17947 1-270); details: protein: recombinant; tags: N-terminal GST; dsDNA, one strand shown
# In short: as §1
# SPIB = SPIB (Homo sapiens, UniProt Q01892 1-262); details: protein: recombinant; tags: N-terminal GST; dsDNA, one strand shown
# Chain of SPIB (Q01892 whole entry): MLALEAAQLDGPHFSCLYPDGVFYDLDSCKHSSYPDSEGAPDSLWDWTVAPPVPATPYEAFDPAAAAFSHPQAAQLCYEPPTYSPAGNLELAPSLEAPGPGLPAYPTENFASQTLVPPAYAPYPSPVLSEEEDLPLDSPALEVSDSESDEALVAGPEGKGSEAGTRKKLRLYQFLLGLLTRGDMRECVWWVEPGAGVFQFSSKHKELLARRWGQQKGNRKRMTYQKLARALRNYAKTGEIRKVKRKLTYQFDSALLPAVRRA
# In short: as §1
# ELK3 = target: T6, ELK3 (Homo sapiens, UniProt P41970 1-407); details: protein: recombinant; tags: N-terminal GST; dsDNA, one strand shown
# T6 sequence: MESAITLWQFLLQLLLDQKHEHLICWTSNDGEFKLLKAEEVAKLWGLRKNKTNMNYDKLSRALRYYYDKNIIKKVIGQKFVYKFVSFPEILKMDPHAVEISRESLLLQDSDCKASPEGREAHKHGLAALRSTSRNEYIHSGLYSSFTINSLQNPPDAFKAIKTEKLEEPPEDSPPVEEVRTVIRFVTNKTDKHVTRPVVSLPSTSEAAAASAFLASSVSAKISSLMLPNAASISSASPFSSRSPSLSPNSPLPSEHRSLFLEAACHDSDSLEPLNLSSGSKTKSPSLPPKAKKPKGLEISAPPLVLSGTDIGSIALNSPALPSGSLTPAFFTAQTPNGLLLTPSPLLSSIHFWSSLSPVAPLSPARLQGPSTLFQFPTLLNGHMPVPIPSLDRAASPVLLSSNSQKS
# In short: as §1
# FEV = target: T7, FEV (Homo sapiens, UniProt Q99581 1-238); details: protein: recombinant; tags: N-terminal GST; dsDNA, one strand shown
# T7 sequence: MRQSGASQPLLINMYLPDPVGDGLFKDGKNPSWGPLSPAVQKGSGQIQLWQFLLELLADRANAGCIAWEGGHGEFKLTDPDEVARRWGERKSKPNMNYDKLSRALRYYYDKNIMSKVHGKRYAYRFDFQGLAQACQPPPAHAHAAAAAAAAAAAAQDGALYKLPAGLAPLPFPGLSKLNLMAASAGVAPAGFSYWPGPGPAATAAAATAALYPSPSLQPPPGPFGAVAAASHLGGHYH
# In short: as §1
# ETV5 = ETV5 (Homo sapiens, UniProt P41161 1-510); details: protein: recombinant; tags: N-terminal GST; dsDNA, one strand shown
# Chain of ETV5 (P41161 whole entry): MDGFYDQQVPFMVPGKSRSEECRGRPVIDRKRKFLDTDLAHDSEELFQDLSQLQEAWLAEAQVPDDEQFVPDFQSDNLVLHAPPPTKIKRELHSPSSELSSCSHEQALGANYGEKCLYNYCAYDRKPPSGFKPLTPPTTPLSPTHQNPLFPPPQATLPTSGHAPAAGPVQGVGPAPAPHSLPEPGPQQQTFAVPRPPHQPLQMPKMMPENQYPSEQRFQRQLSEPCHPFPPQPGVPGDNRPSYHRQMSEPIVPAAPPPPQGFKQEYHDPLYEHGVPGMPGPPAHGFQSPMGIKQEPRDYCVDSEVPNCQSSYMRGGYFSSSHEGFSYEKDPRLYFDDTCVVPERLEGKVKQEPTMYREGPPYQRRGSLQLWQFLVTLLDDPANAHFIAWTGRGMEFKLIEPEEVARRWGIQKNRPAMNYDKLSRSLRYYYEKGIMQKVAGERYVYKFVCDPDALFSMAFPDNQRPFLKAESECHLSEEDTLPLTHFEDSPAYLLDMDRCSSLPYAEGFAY
# In short: as §1
# HSF1 = HSF1 (Homo sapiens, UniProt Q00613 1-529); details: protein: recombinant; tags: N-terminal GST; chain copies: 3; dsDNA, one strand shown
# Chain of HSF1 (Q00613 whole entry): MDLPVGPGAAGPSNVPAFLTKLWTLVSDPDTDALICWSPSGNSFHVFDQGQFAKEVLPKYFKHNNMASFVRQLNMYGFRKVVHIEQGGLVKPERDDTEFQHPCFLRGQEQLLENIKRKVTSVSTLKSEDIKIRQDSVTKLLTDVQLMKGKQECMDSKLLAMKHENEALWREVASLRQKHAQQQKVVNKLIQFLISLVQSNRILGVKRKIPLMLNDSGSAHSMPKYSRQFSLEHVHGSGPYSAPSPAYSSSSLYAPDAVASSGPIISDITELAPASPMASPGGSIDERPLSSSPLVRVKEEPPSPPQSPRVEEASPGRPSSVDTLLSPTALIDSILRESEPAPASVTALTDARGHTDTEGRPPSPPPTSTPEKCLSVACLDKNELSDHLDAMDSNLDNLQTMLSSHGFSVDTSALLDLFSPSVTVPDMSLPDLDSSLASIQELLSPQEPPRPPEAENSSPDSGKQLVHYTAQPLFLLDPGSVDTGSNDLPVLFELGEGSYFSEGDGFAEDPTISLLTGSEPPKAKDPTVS
# In short: as §1
# SPIC = target: T8, SPIC (Homo sapiens, UniProt Q8N5J4 1-248); details: protein: recombinant; tags: N-terminal GST; dsDNA, one strand shown
# T8 sequence: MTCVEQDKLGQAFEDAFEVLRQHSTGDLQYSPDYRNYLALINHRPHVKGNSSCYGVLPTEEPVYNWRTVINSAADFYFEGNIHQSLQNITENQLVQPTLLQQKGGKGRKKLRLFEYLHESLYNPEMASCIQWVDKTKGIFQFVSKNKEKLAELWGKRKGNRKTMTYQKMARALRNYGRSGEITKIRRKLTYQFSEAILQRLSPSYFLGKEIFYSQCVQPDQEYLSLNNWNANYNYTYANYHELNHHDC
# In short: as §1
# ELF4 = ELF4 (Homo sapiens, UniProt Q99607 1-663); details: protein: recombinant; tags: N-terminal GST; dsDNA, one strand shown
# Chain of ELF4 (Q99607 whole entry): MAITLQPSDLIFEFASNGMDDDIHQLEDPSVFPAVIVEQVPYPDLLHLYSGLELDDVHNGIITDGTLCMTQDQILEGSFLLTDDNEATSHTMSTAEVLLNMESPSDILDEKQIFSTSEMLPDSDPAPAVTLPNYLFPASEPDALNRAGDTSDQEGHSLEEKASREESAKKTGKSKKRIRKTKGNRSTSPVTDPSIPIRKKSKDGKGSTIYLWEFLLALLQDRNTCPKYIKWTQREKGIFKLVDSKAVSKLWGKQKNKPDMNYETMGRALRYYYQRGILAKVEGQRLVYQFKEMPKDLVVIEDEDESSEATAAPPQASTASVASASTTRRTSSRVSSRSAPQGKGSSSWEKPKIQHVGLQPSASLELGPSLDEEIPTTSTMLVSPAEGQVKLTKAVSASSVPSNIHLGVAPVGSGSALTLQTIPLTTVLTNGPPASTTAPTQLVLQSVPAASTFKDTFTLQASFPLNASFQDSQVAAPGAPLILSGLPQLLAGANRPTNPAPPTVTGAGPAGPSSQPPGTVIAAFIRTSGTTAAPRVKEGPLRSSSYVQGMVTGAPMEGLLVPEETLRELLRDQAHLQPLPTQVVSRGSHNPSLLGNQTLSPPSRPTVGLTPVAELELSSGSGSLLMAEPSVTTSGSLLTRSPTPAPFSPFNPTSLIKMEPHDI
# In short: as §1
# ELK4 = target: T9, ELK4 (Homo sapiens, UniProt P28324-2 1-405); details: protein: recombinant; tags: N-terminal GST; dsDNA, one strand shown
# T9 sequence: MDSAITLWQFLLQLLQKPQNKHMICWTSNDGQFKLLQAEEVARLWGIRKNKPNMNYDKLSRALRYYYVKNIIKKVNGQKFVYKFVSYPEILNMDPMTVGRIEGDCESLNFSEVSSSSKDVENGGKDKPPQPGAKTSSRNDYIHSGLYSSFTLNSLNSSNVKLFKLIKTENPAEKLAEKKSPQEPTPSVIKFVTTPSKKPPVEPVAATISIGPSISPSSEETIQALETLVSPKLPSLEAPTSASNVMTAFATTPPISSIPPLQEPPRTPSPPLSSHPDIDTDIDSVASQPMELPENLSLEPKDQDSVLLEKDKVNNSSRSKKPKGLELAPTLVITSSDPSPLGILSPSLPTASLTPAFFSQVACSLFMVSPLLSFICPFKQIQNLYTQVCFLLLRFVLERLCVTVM
# In short: as §1
# ETV2 = target: T10, ETV2 (Homo sapiens, UniProt O00321 1-342); details: protein: recombinant; tags: N-terminal GST; dsDNA, one strand shown
# T10 sequence: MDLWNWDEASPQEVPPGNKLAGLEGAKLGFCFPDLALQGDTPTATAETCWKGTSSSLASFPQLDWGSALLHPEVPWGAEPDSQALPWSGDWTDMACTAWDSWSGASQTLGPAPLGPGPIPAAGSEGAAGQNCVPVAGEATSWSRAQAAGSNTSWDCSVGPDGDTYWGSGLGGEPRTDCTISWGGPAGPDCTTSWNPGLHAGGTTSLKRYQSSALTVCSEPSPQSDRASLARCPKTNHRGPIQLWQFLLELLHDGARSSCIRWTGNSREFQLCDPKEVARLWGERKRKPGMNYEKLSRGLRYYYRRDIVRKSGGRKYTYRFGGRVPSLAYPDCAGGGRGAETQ
# In short: as §1
# ELF3 = target: T11, ELF3 (Homo sapiens, UniProt P78545 1-371); details: protein: recombinant; tags: N-terminal GST; dsDNA, one strand shown
# T11 sequence: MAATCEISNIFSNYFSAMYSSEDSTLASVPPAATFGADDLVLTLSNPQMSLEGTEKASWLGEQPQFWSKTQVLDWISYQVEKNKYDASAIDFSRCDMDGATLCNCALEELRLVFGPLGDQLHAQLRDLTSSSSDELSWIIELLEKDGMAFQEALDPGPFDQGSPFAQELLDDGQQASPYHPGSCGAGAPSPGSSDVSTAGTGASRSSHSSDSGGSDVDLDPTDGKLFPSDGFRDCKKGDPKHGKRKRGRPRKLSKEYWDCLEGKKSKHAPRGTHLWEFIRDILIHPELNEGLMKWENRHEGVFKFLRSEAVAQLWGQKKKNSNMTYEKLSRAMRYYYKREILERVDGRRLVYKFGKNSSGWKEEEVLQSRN
# In short: as §1
# CRX = CRX (Homo sapiens, UniProt O43186 1-299); details: protein: recombinant; tags: N-terminal GST; dsDNA, one strand shown
# Chain of CRX (O43186 whole entry): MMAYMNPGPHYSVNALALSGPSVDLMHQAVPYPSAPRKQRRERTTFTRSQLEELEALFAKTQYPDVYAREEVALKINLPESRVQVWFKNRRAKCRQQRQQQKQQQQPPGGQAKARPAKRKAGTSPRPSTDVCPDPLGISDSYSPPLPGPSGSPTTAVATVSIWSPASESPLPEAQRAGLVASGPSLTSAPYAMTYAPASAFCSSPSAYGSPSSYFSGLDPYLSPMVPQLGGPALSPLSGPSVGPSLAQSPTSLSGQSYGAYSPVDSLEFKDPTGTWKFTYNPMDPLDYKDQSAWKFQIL
# In short: as §1
# ETV1 = ETV1 (Homo sapiens, UniProt P50549 1-477); details: protein: recombinant; tags: N-terminal GST; dsDNA, one strand shown
# Chain of ETV1 (P50549 whole entry): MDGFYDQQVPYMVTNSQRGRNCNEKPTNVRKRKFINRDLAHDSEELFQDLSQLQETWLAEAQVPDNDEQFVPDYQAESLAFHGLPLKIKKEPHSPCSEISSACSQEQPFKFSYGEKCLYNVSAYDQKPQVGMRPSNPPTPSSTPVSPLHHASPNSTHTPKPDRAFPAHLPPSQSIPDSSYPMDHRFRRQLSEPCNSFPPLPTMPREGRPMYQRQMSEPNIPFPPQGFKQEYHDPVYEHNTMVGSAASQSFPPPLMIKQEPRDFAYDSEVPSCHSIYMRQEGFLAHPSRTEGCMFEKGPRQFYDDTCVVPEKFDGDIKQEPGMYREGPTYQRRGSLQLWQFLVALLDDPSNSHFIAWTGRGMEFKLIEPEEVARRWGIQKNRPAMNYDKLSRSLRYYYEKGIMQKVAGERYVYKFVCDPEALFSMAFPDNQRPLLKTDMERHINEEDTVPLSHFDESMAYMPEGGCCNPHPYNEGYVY
# In short: as §1
sequence,measurement,setting,value
CCCTAC,binding signal,FLI1,"1.5 fold enrichment (6-mer frequency, TF over GST control)"
same,binding signal,ELK1,"1.49 fold enrichment (6-mer frequency, TF over GST control)"
same,binding signal,GABPA,"1.33 fold enrichment (6-mer frequency, TF over GST control)"
same,binding signal,ERG,"1.33 fold enrichment (6-mer frequency, TF over GST control)"
same,binding signal,ELF1,"1.4 fold enrichment (6-mer frequency, TF over GST control)"
same,binding signal,EHF,"1.33 fold enrichment (6-mer frequency, TF over GST control)"
same,binding signal,SPI1,"1.36 fold enrichment (6-mer frequency, TF over GST control)"
same,binding signal,SPIB,"1.25 fold enrichment (6-mer frequency, TF over GST control)"
same,binding signal,ELK3,"1.65 fold enrichment (6-mer frequency, TF over GST control)"
same,binding signal,FEV,"1.46 fold enrichment (6-mer frequency, TF over GST control)"
same,binding signal,ETV5,"1.43 fold enrichment (6-mer frequency, TF over GST control)"
same,binding signal,HSF1,"1.13 fold enrichment (6-mer frequency, TF over GST control)"
same,binding signal,SPIC,"1.45 fold enrichment (6-mer frequency, TF over GST control)"
same,binding signal,ELF4,"1.47 fold enrichment (6-mer frequency, TF over GST control)"
same,binding signal,ELK4,"1.53 fold enrichment (6-mer frequency, TF over GST control)"
same,binding signal,ETV2,"1.22 fold enrichment (6-mer frequency, TF over GST control)"
same,binding signal,ELF3,"1.48 fold enrichment (6-mer frequency, TF over GST control)"
same,binding signal,CRX,"1.19 fold enrichment (6-mer frequency, TF over GST control)"
same,binding signal,ETV1,"1.46 fold enrichment (6-mer frequency, TF over GST control)"
